Measurements from the supplement of paper PMC11060735.
Values joined by “and” are separate entries in the source; they are usually repeats but may differ in a detail not shown here. Equal entries are not always repeated. Structures can show the parent of a compound that is named as a salt. ± gives the standard deviation of the averaged measurements. The full ranking holds about 1,800 compounds; the median of “GFP- (p16Ink4a-) cell count relative to negative-control wells” is about 0.99, and the lowest 2% start at about 0.5. This is one part of a sample in which the lowest values are shown more often than they occur.

tested on: mouse p16Ink4a+/- lung fibroblasts (INKBRITE, bleomycin-injured); assay: GFP- (p16Ink4a-) cell count relative to negative-control wells (fold of vehicle); higher = more p16Ink4a- cells surviving; settings: 1 µM; 3 days

Row | Compound | GFP-
1 | CNC(=O)c1ccc(N2C(=S)N(c3ccc(C#N)c(C(F)(F)F)c3)C(=O)C2(C)C)cc1F [Enzalutamide] | 1.11
2 | CCCC(=O)Nc1cccc(NC(=O)c2ccccc2Br)c1 | 1.03
3 | CC(C)=CCC[C@](C)(O[C@@H]1O[C@H](CO[C@@H]2OC[C@@H](O)[C@H](O)[C@H]2O)[C@@H](O)[C@H](O)[C@H]1O)[C@H]1CC[C@]2(C)[C@@H]1[C@H](O)C[C@@H]1[C@@]3(C)CC[C@H](O[C@@H]4O[C@H](CO)[C@@H](O)[C@H](O)[C@H]4O)C(C)(C)[C@@H]3CC[C@]12C [Gynostemma Extract] | 1.07
4 | O=C(NC(Cc1cc(O)nc2ccccc12)C(=O)O)c1ccc(Cl)cc1 (stereo not drawn) [Rebamipide] | 1.02
5 | CNC(=O)[C@H](Cc1ccccc1)NC(=O)[C@H](CC(C)C)[C@H](CSc1cccs1)C(=O)NO [Batimastat] | 1.08
6 | C[C@@H](CN1CC(=O)NC(=O)C1)N1CC(=O)NC(=O)C1 [Dexrazoxane] | 0.899
7 | C[C@H](NCc1ccc(OCc2cccc(F)c2)cc1)C(N)=O [Safinamide] | 1.06
8 | CC1(C)CCC(c2ccc(Cl)cc2)=C(CN2CCN(c3ccc(C(=O)NS(=O)(=O)c4ccc(N[C@H](CCN5CCOCC5)CSc5ccccc5)c(S(=O)(=O)C(F)(F)F)c4)cc3)CC2)C1 [Navitoclax] | 0.944
9 | C#Cc1cccc(Nc2ncnc3cc(OC)c(OCCCCCCC(=O)NO)cc23)c1 | 1.01 ± 0.091
10 | COc1cc2nc(N3CCN(C(=O)C4CCCO4)CC3)nc(N)c2cc1OC (stereo not drawn) [Terazosin] | 0.942
11 | COc1cc([C@@H]2c3cc4c(cc3[C@@H](O[C@@H]3O[C@@H]5CO[C@@H](C)O[C@H]5[C@H](O)[C@H]3O)[C@H]3COC(=O)[C@H]23)OCO4)cc(OC)c1O [Etoposide] | 0.985
12 | NC(=O)N/N=C/c1ccc([N+](=O)[O-])o1 [Nitrofural] | 0.939
13 | CCOC(=O)[C@H](CCc1ccccc1)N[C@@H](C)C(=O)N1CCC[C@H]1C(=O)O [Enalapril] | 1
14 | CC(=O)[C@]1(O)Cc2c(O)c3c(c(O)c2[C@@H](O[C@H]2C[C@H](N)[C@H](O)[C@H](C)O2)C1)C(=O)c1ccccc1C3=O [Idarubicin, Idarubicin Hydrochloride] | 0.224
15 | CC(C(=O)O)c1ccc2c(c1)CC(=O)c1ccccc1S2 (stereo not drawn) [Zaltoprofen] | 1.01
16 | COc1cc2nccc(Oc3ccc(NC(=O)C4(C(=O)Nc5ccc(F)cc5)CC4)cc3)c2cc1OC [Cabozantinib] | 0.824
17 | C[C@H]1C[C@@H]2[C@H]([C@@H](O)C[C@@]3(C)[C@H]2CC[C@]3(O)C(=O)CO)[C@@]2(C)C=CC(=O)C=C12 [Methylprednisolone] | 0.847
18 | C=CC(=O)Nc1ccc2ncnc(Nc3cccc(Br)c3)c2c1 | 0.994
19 | COc1cc(-c2cc3ccccc3[nH]2)[nH]c1/C=C1\N=C(C)C=C1C [Obatoclax Mesylate] | 0.249
20 | CC1(C)CCC2=C(O1)c1ccccc1C(=O)C2=O [beta-Lapachone] | 1.08
21 | COc1cccc2c1C(=O)c1c(O)c3c(c(O)c1C2=O)C[C@@](O)(C(=O)CO)C[C@@H]3O[C@H]1C[C@H](N)[C@H](O)[C@H](C)O1 [Doxorubicin] | 0.72
22 | CN1CCC(NC(=O)c2cc(-c3c(O)cc(O)cc3Oc3ccc([N+](=O)[O-])cc3)on2)CC1 | 1.03
23 | Cc1ccccc1N1C(=O)c2cc(S(N)(=O)=O)c(Cl)cc2NC1C (stereo not drawn) [Metolazone] | 0.905
24 | C=CC[N+]1([C@H]2C[C@H]3[C@@H]4CC[C@H]5C[C@H](O)[C@@H](N6CCOCC6)C[C@]5(C)[C@H]4CC[C@]3(C)[C@H]2OC(C)=O)CCCC1 [Rocuronium] | 0.894
25 | Cc1cc(CN2CCN(c3c(Br)cnc4[nH]c(-c5ccc(N6CCN(C)CC6)cc5)nc34)CC2)no1 | 0.664 ± 0.17

Row | Compound | GFP-
26 | CCOC(=O)C1=C(C)N=C(C)/C(=C(/O)OCC)C1c1ccccc1/C=C/C(=O)OC(C)(C)C (stereo not drawn) [Lacidipine] | 1.08
27 | COC(=O)C1=C(C#N)N=C(C)/C(=C(\O)OC(C)C)C1c1cccc([N+](=O)[O-])c1 (stereo not drawn) [Nilvadipine] | 0.683
28 | Cc1coc2c1C(=O)C(=O)c1c-2ccc2c(C)cccc12 [Tanshinone I] | 1.03
29 | c1cnc2cc3c(cc2n1)C1CNCC3C1 [Varenicline Tartrate] | 0.907
30 | Cn1cc(-c2cnn3c(N)c(Br)c([C@@H]4CCCNC4)nc23)cn1 | 0.988
31 | C=CCc1ccc(O)c(-c2ccc(O)c(CC=C)c2)c1 [Honokiol] | 0.883
32 | CCN1CCN(Cc2ccc(Nc3ncc(F)c(-c4cc(F)c5nc(C)n(C(C)C)c5c4)n3)nc2)CC1 | 0.983
33 | CCN(CC)C(=S)SSC(=S)N(CC)CC [Disulfiram] | 0.453
34 | CC(C)c1ccc(NC(=O)Cn2cnc3c2c(=O)n(C)c(=O)n3C)cc1 | 0.98
35 | O=C1CCC[C@@H]2[C@H]3CCC[N+]4([O-])CCC[C@@H](CN12)[C@@H]34 (stereo partly drawn) [Oxymatrine] | 1.08
36 | O=C(NCc1ccccc1)c1csc(Nc2ccncn2)n1 [Thiazovivin] | 1.04
37 | C=CCc1cccc(/C=N/NC(=O)CN2CCN(Cc3ccccc3)CC2)c1O | 0.654
38 | FC(F)c1nc2ccccc2n1-c1nc(N2CCOCC2)nc(N2CCOCC2)n1 | 0.711
39 | CCCCc1ncc(/C=C(\Cc2cccs2)C(=O)O)n1Cc1ccc(C(=O)O)cc1 [Eprosartan] | 0.961
40 | CC(C)(C)Cn1c(N)nc2ccc(-c3[nH]c(C(C)(C)C)nc3-c3ccc(F)cc3)nc21 | 0.974
41 | C[C@@]1(C(=O)Nc2ccc(F)nc2)CCCN1c1nc(Nc2cc(C3CC3)[nH]n2)c2cccn2n1 | 0.776
42 | Cn1cc(-c2ccc3nnc(Sc4ccc5ncccc5c4)n3n2)cn1 | 0.95
43 | CN1CCCC(n2nc(Cc3ccc(Cl)cc3)c3ccccc3c2=O)CC1 (stereo not drawn) [Azelastine, Azelastine Hydrochloride] | 1
44 | CN1CCOC(c2ccccc2)c2ccccc2C1 (stereo not drawn) [Nefopam] | 1.1
45 | C#C[C@]1(O)CC[C@H]2[C@@H]3CCc4cc(OC)ccc4[C@H]3CC[C@@]21C [Mestranol] | 1.15
46 | Oc1ccc(-c2nc(-c3ccc(F)cc3)c(-c3ccncc3)[nH]2)cc1 | 1.02
47 | C=CCn1c(=O)c2cnc(Nc3ccc(N4CCN(C)CC4)cc3)nc2n1-c1cccc(C(C)(C)O)n1 | 0.409
48 | CC(=O)O[C@@]12CO[C@@H]1C[C@H](O)[C@@]1(C)C(=O)[C@H](O)C3=C(C)[C@@H](OC(=O)[C@H](O)[C@@H](NC(=O)OC(C)(C)C)c4ccccc4)C[C@@](O)([C@@H](OC(=O)c4ccccc4)[C@H]21)C3(C)C [Docetaxel] | 0.447
49 | O=S(=O)(O)c1cc(O)ccc1O [Ethamsylate] | 0.995
50 | Cc1nc(NC(=O)N2CCC[C@H]2C(N)=O)sc1-c1csc(C(C)(C)C)n1 | 1.03

Row | Compound | GFP-
51 | CO/C(O)=C1\C(C)=NC(C)=C(C(=O)OCCN2CCN(C(c3ccccc3)c3ccccc3)CC2)C1c1cccc([N+](=O)[O-])c1 (stereo not drawn) [Manidipine] | 0.985 and 0.964
52 | CCOc1ccc(Cc2cc([C@@H]3O[C@H](CO)[C@@H](O)[C@H](O)[C@H]3O)ccc2Cl)cc1 [Dapagliflozin] | 1.12
53 | CNCc1ccc(-c2[nH]c3cc(F)cc4c3c2CCNC4=O)cc1 [Rucaparib] | 0.817 ± 0.037
54 | Cc1onc(-c2c(Cl)cccc2Cl)c1C(=O)N[C@@H]1C(=O)N2[C@@H]1SC(C)(C)[C@@H]2C(=O)O [Dicloxacillin] | 0.966
55 | CC(C)CN(C[C@@H](O)[C@H](Cc1ccccc1)NC(=O)O[C@H]1CCOC1)S(=O)(=O)c1ccc(N)cc1 [Amprenavir] | 1.01
56 | NC(=O)N1c2ccccc2CC(=O)c2ccccc21 [Oxcarbazepine, Trileptal] | 1.06
57 | O=c1cc(-c2ccccc2)oc2cc(O)cc(O)c12 [Chrysin] | 0.996
58 | O=C(c1ccc(F)cc1)C1CCN(CCn2c(=O)[nH]c3ccccc3c2=O)CC1 [Ketanserin Tartrate] | 0.924
59 | O=C1c2cccc(O)c2C(=O)c2c(O)cc(CO)cc21 [Aloe-emodin] | 1.13
60 | COc1ccc(CCc2nc3cc(-c4c(C)noc4C)ccc3n2C[C@H](C)N2CCOCC2)cc1Cl | 0.854 ± 0.4
61 | CCN1CCC[C@H]1CNC(=O)c1cc(S(N)(=O)=O)ccc1OC [Levosulpiride] | 0.964
62 | COc1ccc(C[C@H](NC(=O)[C@H](C)NC(=O)CN2CCOCC2)C(=O)N[C@@H](Cc2ccccc2)C(=O)[C@]2(C)CO2)cc1 | 0.791
63 | O=S(=O)(c1ccccc1)N(CC(F)(F)F)c1ccc(C(O)(C(F)(F)F)C(F)(F)F)cc1 | 0.972
64 | CCOC(=O)c1ccc(C#Cc2ccc3c(c2)C(C)(C)CCS3)nc1 [Tazarotene] | 1.05
65 | Cn1c(=O)cc(N2CCC[C@@H](N)C2)n(Cc2ccccc2C#N)c1=O [Alogliptin] | 0.943
66 | Cc1ccc(Cl)cc1N(CC(=O)Nc1c(F)cccc1F)S(C)(=O)=O | 1.06
67 | CN1CCN(S(=O)(=O)c2ccc(-c3cnc(N)c(C(=O)Nc4cccnc4)n3)cc2)CC1 | 0.998
68 | C#Cc1cccc(Nc2ncnc3cc(OCCOC)c(OCCOC)cc23)c1 [Erlotinib] | 0.287
69 | CO[C@H]1C(=O)[C@]2(C)[C@@H](OC)C[C@H]3OC[C@@]3(OC(C)=O)[C@H]2[C@H](OC(=O)c2ccccc2)[C@]2(O)C[C@H](OC(=O)[C@H](O)[C@@H](NC(=O)OC(C)(C)C)c3ccccc3)C(C)=C1C2(C)C [Cabazitaxel] | 0.558
70 | O=C1c2c(O)ccc(O)c2C(=O)c2c(NCCNCCO)ccc(NCCNCCO)c21 [Mitoxantrone] | 0.503
71 | CC1(C)O[C@@H]2C[C@H]3[C@@H]4CCC5=CC(=O)CC[C@]5(C)[C@@]4(F)[C@@H](O)C[C@]3(C)[C@]2(C(=O)CCl)O1 [Halcinonide] | 1.02
72 | CC(=O)/N=c1/sc(S(N)(=O)=O)nn1C [Methazolamide] | 1.16
73 | OC[C@@H](O)CN1CCN(c2ccccc2)CC1 [Levodropropizine] | 1.05
